Most compounds without a hit are left out; they make up all but 3.8% or so of the library.
PrP 5UTR inh: inhibition of PrP 5' UTR reporter expression; cell-based PrP 5' UTR mRNA reporter, plate reader; inhibition, % (test concentration not listed); hit rate 0.35% among 340,000; AID 488862, 2010; in the data active means inhibition above about 52%; further: 0 = median of the neutral control wells
GDH-TPI counter: GDH-TPI coupling enzyme inhibitors, primary screen, artefact control for M. tuberculosis FBA inhibitor project, biochemical, absorbance, full deck; GDH-TPI coupled enzyme counterscreen, NADH absorbance; inhibition, % at 4.8 µM; hit rate 1.2% among 360,000; AID 588335, 2011; in the data active means inhibition above about 30%;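 further: 0% = DMSO wells and 100% = wells lacking the enzyme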
Y pestis TopoI: Yersinia pestis topoisomerase I inhibitors, primary screen, biochemical, cleavage product accumulation, plate reader, single point. DNA topoisomerase I (Yersinia pestis CO92). Y. pestis Topo-I cleavage product accumulation. activity, % at 10 µM. hit rate 0.064% among 360,000. AID 504884, 2011; in the data active means activity above about 50%, passing the limit was not always enough
Mtb hypoxia inh: PubChem AID 1159583 | M. tuberculosis hypoxia-regulated fluorescent reporter, fluorescence | fluorescence inhibition, % (concentration not given with the values) | hit rate 0.1% among 300,000; in the data active means fluorescence inhibition mostly above about 23%, no sharp cut-off; inactive means mostly below about 17%
PrPC TRFRET: inhibitors of human cell surface prion protein PrPC, primary screen, cell-based, TR-FRET. inhibition, % at 13.8 µM. TR-FRET read-out. Major prion protein (Homo sapiens), P04156. AID 720596, 2013. hit rate 0.43% among 370,000; in the data active means inhibition above about 24%; further: 0% = median of the test wells and 100% = reference compound wells
FBA Mtb inh: Mtb FBA enzyme inhibitors, primary screen, biochemical, fluorescence, strain H37Rv | Fructose-bisphosphate aldolase (Mycobacterium tuberculosis (strain ATCC 25618 / H37Rv)), … | purified M. tuberculosis FBA, fluorescence read-out | inhibition, % at 1 µM | hit rate 2.3% among 360,000 | AID 588726, 2011; in the data active means inhibition above about 27%;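 further: 0% = vehicle and 100% = reference inhibitor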
Target sequence (P9WQA3 whole entry, looked up): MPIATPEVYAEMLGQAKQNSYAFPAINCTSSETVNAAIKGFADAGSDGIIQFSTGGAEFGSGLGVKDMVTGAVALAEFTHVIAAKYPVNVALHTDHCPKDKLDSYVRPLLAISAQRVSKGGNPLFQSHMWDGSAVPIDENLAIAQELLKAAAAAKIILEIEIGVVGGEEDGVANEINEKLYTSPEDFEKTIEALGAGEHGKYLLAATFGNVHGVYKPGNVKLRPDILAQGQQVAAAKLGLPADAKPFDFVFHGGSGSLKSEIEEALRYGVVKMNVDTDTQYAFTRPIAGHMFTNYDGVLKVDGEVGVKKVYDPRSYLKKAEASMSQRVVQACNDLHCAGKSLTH
* hit, by the source's call; · = not tested or not shown; + = active, no number.

SMILES	PrP 5UTR inh	GDH-TPI counter	Y pestis TopoI	Mtb hypoxia inh	PrPC TRFRET	FBA Mtb inh
CCOC(=O)Cn1c(S(=O)(=O)Cc2cccc(F)c2)nc(-c2ccccc2)c1-c1ccccc1	-18	13	3	13	-6	4
CC(C)C(=O)ON=C1CCS(=O)(=O)c2sccc21	·	·	·	-2	·	·
CNC(=O)N(O)C1N(/N=C/c2ccccc2O)C(=S)SC1(C)C (stereo not drawn)	-6	36*	3	·	1	0
CC(=O)OCC(=O)[C@@]1(O)CCC2C3CCC4=CC(=O)CC[C@]4(C)C3C(O)C[C@@]21C (stereo partly drawn)	·	·	·	6	·	·
CN(C)C=C1N=C(c2cccs2)OC1=O	·	·	·	8	·	·
Cc1c(CC(=O)O)c(=O)oc2cc(OCc3ccc(F)cc3Cl)ccc12	-20	12	4	-6	2	167*
O=C(CSc1n[nH]c(-c2ccc(S(=O)(=O)NC3CCCCC3)cc2)n1)N1CCCC1	-3	2	7	-3	0	125*
COc1ccc(NC2CCCN(Cc3cccc4cnccc34)C2)cc1OC (stereo not drawn)	-22	20	-4	1	-3	118*
O=C1CS/C(=C/C(=O)c2ccccc2)N1	-30	44*	6	-2	-2	-3
O=C(Oc1ccc2c3c(c(=O)oc2c1)CCCC3)c1ccco1	0	-6	6	·	3	99*
COc1ccc(/C=N/NC(=O)c2cc3c(ccc4ccccc43)o2)cc1OC	-16	26	18	·	-1	7
O=C1C(=O)N(Cc2cccnc2)C(c2ccccn2)/C1=C(/O)c1ccc(F)cc1 (stereo not drawn)	-6	18	2	0	-5	5
C=CCOc1ccc(Br)cc1C=NO	·	·	·	-5	·	·
Clc1ccc(C2=CC(c3ccco3)n3ncnc3N2)cc1 (stereo not drawn)	2	30	-11	2	-7	38*
NNC(=O)/C(=C\c1ccco1)NC(=O)c1ccco1	-9	35*	-12	10	3	-1
COc1ccc(-c2cc(-c3ccc(OC)cc3)nc(-c3ccc4c(c3)NC(=O)CO4)c2)cc1	-16	32*	1	0	-5	1
CN(C)c1ccc(/C=N/n2c(COc3ccccc3)n[nH]c2=S)cc1	-5	35*	-1	·	7	0
COC(=O)C1=C(c2ccc(Cl)c(C(F)(F)F)c2)CC2CCC1N2C(=O)NC1CCCCC1 (stereo not drawn)	·	·	·	6	·	·
CCOC(=O)C1C2COc3cc(OC)ccc3C2N2C(=O)CN(Cc3ccco3)C(=O)[C@@]12C (stereo partly drawn)	·	·	·	2	·	·
O=C1NC(=O)C(=CC=Cc2ccccc2)S1	·	38*	12	·	-5	-2
CC(=NNC(=O)COc1c(C)cccc1C)c1cccs1	·	·	·	0	·	·
COC(=O)c1ccc2c(CCO)c[nH]c2c1	-43	17	10	10	-1	+
Cc1c(OCC(=O)NC(Cc2ccc(Cl)cc2)C(=O)O)ccc2c3c(c(=O)oc12)CCCC3 (stereo not drawn)	-7	7	14	·	11	6
COC(=O)C1=C(c2ccccc2OCc2ccccc2)CC2CCC1N2C(=O)NCc1ccc(Cl)cc1 (stereo not drawn)	·	·	·	8	·	·
CS(=O)(=O)c1nc(-c2ccccc2)cc(C(F)(F)F)n1	-6	3	-2	·	29*	3
SMILES	PrP 5UTR inh	GDH-TPI counter	Y pestis TopoI	Mtb hypoxia inh	PrPC TRFRET	FBA Mtb inh
CCOC1OC(C(=O)NC2CC2)=CC(c2csc3ccccc23)C1CCCO (stereo not drawn)	·	·	·	0	·	·
C#CCOCCOCCOCCNc1nc(N2CCN(C(=O)C(CCCCN)n3cc(C(N)CO)nn3)CC2)nc(N2CCN(C(=O)C(Cc3cc4ccccc4[nH]3)n3cc(C(N)CC(C)C)nn3)CC2)n1 (stereo not drawn)	·	·	·	11	·	·
Fc1ccc(Nc2nc(NN=Cc3ccco3)nc(N3CCCCC3)n2)cc1	·	·	·	0	·	·
CC(Oc1ccc2c3c(c(=O)oc2c1)CCCC3)C(=O)NCCCn1ccnc1 (stereo not drawn)	-9	16	6	7	0	25
O=C(N/N=C/c1c[nH]c2ccccc12)c1ccn(Cc2ccc(Cl)cc2)n1	-26	32*	-10	·	3	0
CCC1=C2CCC3C(=O)N(c4ccccc4)C(=O)C3C2[C@@]2(C)C(=NCC(=O)OC)OC(=O)N2C1=O (stereo partly drawn)	·	·	·	18	·	·
CCOc1ccccc1CNC(c1ccccc1)c1ccccc1	-29	3	52*	19	4	0
